Reference: PubChem BioAssay (NCI)
Compounds without any hit were thinned out: in the full panel of roughly 79,000, 15% have a hit. The source made the active and inactive calls. Rule as the data show it: active = growth inhibition above about 70%; inactive = the rest.

What was measured:
[1] = NCI Yeast Anticancer Drug Screen. Data for the rad50 strain (AID 155);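 also: 0% = growth of vehicle-only cultures of the same strain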; conditions: S. cerevisiae rad50 strain growth inhibition; at 50.0 µM; stronger effect = higher value
How it was run: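 Vehicle-treated cultures provide the reference for the growth inhibition reported for compound-exposed, repair-deficient yeast.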

[2] = NCI Yeast Anticancer Drug Screen. Data for the mec2-1 strain (AID 157); conditions: S. cerevisiae mec2-1 strain, at 50.0 µM, stronger effect = higher value
How it was run: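 Vehicle-treated cultures served as reference for growth inhibition of compound-exposed mec2-1 yeast.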

[3] = NCI Yeast Anticancer Drug Screen. Data for the sgs1 mgt1 strain (AID 161);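 also: 0% = growth of cultures given vehicle only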; conditions: S. cerevisiae sgs1 mgt1 strain, at 50.0 µM, stronger effect = higher value
How it was run: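 Read-out: growth inhibition vs vehicle controls. Cells: mutant yeast strain deficient in DNA damage repair.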

[4] = NCI Yeast Anticancer Drug Screen. Data for the cln2 rad14 strain (AID 165);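 also: 0% = growth equal to vehicle treated cultures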; conditions: S. cerevisiae cln2 rad14 strain, at 50.0 µM, stronger effect = higher value
How it was run: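 Each compound was tested on cln2 rad14 yeast. Inhibition of growth was calculated against vehicle-exposed controls.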

[5] = NCI Yeast Anticancer Drug Screen. Data for the bub3 strain (AID 167); conditions: S. cerevisiae bub3 mutant strain, at 50.0 µM, stronger effect = higher value
How it was run: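 Mutant yeast screening strain plus compound; vehicle-treated cultures serve as the 0% inhibition reference.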

[6] = NCI Yeast Anticancer Drug Screen. Data for the mlh1 rad18 strain (AID 175); conditions: S. cerevisiae mlh1 rad18 strain growth inhibition; at 50.0 µM; stronger effect = higher value
How it was run: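 Vehicle-treated cultures served as the reference for growth inhibition in a yeast strain carrying DNA damage repair alterations exposed to each compound.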

Measured: growth inhibition

CCSCCC(Nc1ncnc2nc[nH]c12)C(=O)O (stereo not given)
inactive: [1] -17.8% | [2] 8.75% | [3] -5.65% | [4] -17% | [5] -4.8% | [6] -19.4%

CCOC(=O)/C(Cc1ccccc1[N+](=O)[O-])=N/O
inactive: [1] 6.7% | [2] 2.85% | [3] 8.65% | [4] -13.4% | [5] 12.3% | [6] 26.6%

CC(c1ccc(N)cc1)n1cnc2c(Cl)ncnc21 (stereo not given)
inactive: [1] -3.75% | [2] 18.2% | [3] 4.1% | [4] -5.5% | [5] 8.85% | [6] 7.85%

COc1ccc(NC(=S)N(CCC#N)C2CCCCC2)cc1
inactive: [1] -1.1% | [2] -24.3% | [3] -3% | [4] 16.8% | [5] -1.5% | [6] -4.05%

CC1(c2ccccc2)OCC(c2ccccc2)O1 (stereo not given)
inactive: [1] -9.2% | [2] -23.2% | [3] -7% | [4] -22% | [5] 12.7% | [6] 10.3%

Cc1c2c(cc3c1[nH]c1ccccc13)C(c1ccc(F)cc1)=NCC2
inactive: [1] -1.8% | [2] 5.55% | [3] 1.85% | [4] -51% | [5] -0.6% | [6] -2.45%

Nc1nnc(N)c2nc(-c3ccccc3)c(-c3ccccc3)nc12
inactive: [1] 10.4% | [2] 16.4% | [3] 28.1% | [4] -14.8% | [5] 8.15% | [6] 20.9%

C=C1C(=O)O[C@H]2C1[C@H](OC(=O)/C(C)=C\COC(C)=O)C[C@]1(CO1)[C@@H]1[C@H](O)[C@H]3O[C@@]3(C)[C@@H]12 (stereo not given in full)
inactive: [1] -5.95% | [2] -26.4% | [3] -13% | [4] -1% | [5] -52% | [6] -2.05%

Cc1ccc(-c2cc(-c3ccccc3)c(C#N)c(=O)[nH]2)cc1
inactive: [1] 16.1% | [2] 9.4% | [3] 12.6% | [4] 8.55% | [5] 3.8% | [6] 25.6%

O=C1CC(=C=Nc2ccccc2)C(=O)N1c1ccccc1
inactive: [1] 3.6% | [2] 3.85% | [3] 1.7% | [4] -33.5% | [5] -2.2% | [6] 19.8%

O=C(O)c1cc(Br)cc([N+](=O)[O-])c1
inactive: [1] -9.15% | [2] 15.1% | [3] -14.9% | [4] -49.3% | [5] -16.2% | [6] 21.1%

CC(C)CCOCC(O)CNCCN (stereo not given)
inactive: [1] 12.6% | [2] 2.5% | [3] -14.7% | [4] 5.1% | [5] -1% | [6] 12.3%

CCC(C)C(N=C1N=CNC2=NC=NC12)C(=O)O (stereo not given)
inactive: [1] 0.45% | [2] -27.8% | [3] -2.6% | [4] 6.5% | [5] -10.6% | [6] -4.1%

CN(NC(=O)c1ccco1)C1=NCCCCN1
inactive: [1] -11.8% | [2] -10.6% | [3] -15.3% | [4] -16.6% | [5] -10.2% | [6] 0.3%

CCCSc1ccc2c3c(cccc13)C(=O)OC2=O
inactive: [1] 47.5% | [2] 42.9% | [3] 46% | [4] 45.6% | [5] 57.7% | [6] 27.5%

Cc1cccc(NC(=O)Oc2cc(C)c(Cl)cc2C(C)C)c1
active: [1] 93% | [2] 98.9% | [3] 96.8% | [4] 93.3% | [5] 98.5% | [6] 98%

O=C(O)CN=CC(O)C(O)C(O)C(O)CO (stereo not given)
inactive: [1] -9.8% | [2] -3.8% | [3] 3.9% | [4] 4.4% | [5] 9.15% | [6] -2.45%

CC1(n2[nH]c(=O)n(-c3ccccc3)c2=O)Cn2c(=O)n(-c3ccccc3)c(=O)n2-c2ccccc21 (stereo not given)
inactive: [1] -49.2% | [2] -0.3% | [3] -1% | [4] 18.7% | [5] -5.2% | [6] 9.1%

CC(=O)NC(CCCN(Cc1ccccc1)C(=O)NCCCl)C(=O)NCc1ccccc1 (stereo not given)
inactive: [1] 13.7% | [2] -25.5% | [3] 4.5% | [4] 5.7% | [5] -33.7% | [6] -18.6%

CCOC(=O)CC(C)(O)c1ccccc1 (stereo not given)
inactive: [1] -12.2% | [2] -0.55% | [3] 23.4% | [4] -17.4% | [5] 12.3% | [6] 0.15%

CC(Oc1ccccc1)C(=O)NNC(=O)OC(C)(C)C (stereo not given)
inactive: [1] -0.3% | [2] -21.9% | [3] -10.7% | [4] -0.75% | [5] -18.6% | [6] 3.9%

O=C(Nc1ccc(Cl)c(Cl)c1)C(=O)C(C(=O)c1ccccc1-c1ccccc1)C1OC(=O)c2ccccc21 (stereo not given)
inactive: [1] 20.2% | [2] -0.45% | [3] 5.85% | [4] -50.5% | [5] 4.85% | [6] -8.9%

CC1OC(n2ccc3ccc([N+](=O)[O-])cc32)C(O)C(O)C1O (stereo not given)
inactive: [1] -5.2% | [2] -3.85% | [3] -32.7% | [4] -12.2% | [5] -27.8% | [6] -21.4%

Cc1ccc(N=C2SC(=NN(C)C)SC2=Nc2ccc(C)cc2)cc1
inactive: [1] 18.9% | [2] -14.1% | [3] 8.35% | [4] -20.3% | [5] -5.25% | [6] -11.6%

COc1ccc(C(C#N)N2CCCN(C(C#N)c3ccc(OC)cc3)C2c2ccccc2)cc1 (stereo not given)
inactive: [1] -2.1% | [2] 2.95% | [3] -9.05% | [4] -0.2% | [5] -0.1% | [6] 7.1%

COc1ccccc1NC(=O)NCCN1CCCC1
inactive: [1] -2.15% | [2] 8.1% | [3] 31.1% | [4] -8.9% | [5] 9.45% | [6] 5.3%

CCCCN(CCCC)CC(O)c1cc(-c2c(Cl)cccc2Cl)nc2c(Cl)cc(Cl)cc12 (stereo not given)
inactive: [1] 53.3% | [2] 55.3% | [3] 55% | [4] 13.8% | [5] 20.8% | [6] 64.1%

COc1cc(Cn2c(=S)ss/c2=N\C(=S)N(C)C)cc(OC)c1OC
inactive: [1] 1.7% | [2] 4.45% | [3] -0.4% | [4] 6.45% | [5] -2.25% | [6] -12%

CC(C)CC(NC(=O)CN1C(=O)c2ccccc2C1=O)C(=O)O (stereo not given)
inactive: [1] -10.3% | [2] -41.6% | [3] 7.4% | [4] 3.2% | [5] -17% | [6] -24.1%

NC(=O)NC(N)=O
inactive: [1] 13.3% | [2] -10.4% | [3] -9.95% | [4] -34.1% | [5] 18.9% | [6] 21.9%

COC(=O)C(=O)C(C(=O)C(=O)Nc1cccc([N+](=O)[O-])c1)c1nc2ccc(Cl)cc2[nH]c1=O (stereo not given)
inactive: [1] 15% | [2] -22.2% | [3] 14.2% | [4] -19.1% | [5] -1.5% | [6] 0.2%

CC(C)=CC1C(CBr)C1(C)C (stereo not given)
inactive: [1] 2.3% | [2] -15.2% | [3] -12.2% | [4] -26.2% | [5] -10.1% | [6] -11%

COc1ccc(C(O)c2cc(C(F)(F)F)cc(C(F)(F)F)c2)cc1OC (stereo not given)
inactive: [1] 9.2% | [2] -11.6% | [3] 11.2% | [4] 8.2% | [5] 22.9% | [6] 14.3%

OCc1ccccc1CC(O)c1ccccc1 (stereo not given)
inactive: [1] -23.7% | [2] -17.3% | [3] -20.2% | [4] -4.65% | [5] 0.05% | [6] -59.4%

Cc1c(C)c(O)c(C)c(C)c1O
inactive: [1] -8.8% | [2] -17.1% | [3] -4.85% | [4] -13.2% | [5] 6.85% | [6] 11.4%

CSc1nc2c(c(=O)n1C)N=C(c1ccc([N+](=O)[O-])cc1)CC(c1ccccc1)N2 (stereo not given)
inactive: [1] 6.8% | [2] 3.1% | [3] 17.8% | [4] 10.7% | [5] 18.1% | [6] -16.2%

CC1CC/C(=C\c2ccccc2)C(=O)/C1=C/c1ccccc1 (stereo not given)
inactive: [1] 22.2% | [2] -11.1% | [3] 13.8% | [4] 9.45% | [5] 30.2% | [6] 28.8%

Cc1c(S)cnc2ccccc12
inactive: [1] -0.55% | [2] -6.25% | [3] 1.7% | [4] -66.6% | [5] -14.8% | [6] 2.85%

CCc1cccc(C(C)CC)c1NC(=O)CC1C(=O)Nc2ccccc2S1=O (stereo not given)
inactive: [1] 15.2% | [2] 0.65% | [3] 7.2% | [4] 18.1% | [5] 32.5% | [6] 15.2%

O=c1[nH]c(=O)n(COCc2ccccc2)c2ccccc12
inactive: [1] 5.1% | [2] -12.2% | [3] 65.2% | [4] 12.7% | [5] 37.7% | [6] -18.4%
